Experimental findings from PubChem BioAssay (EPA / NIEHS) are described below.

Activity calls are given as the source filed them. How the source made its calls: active means hit-call score of the fitted dose curve at least 0.9, where 1 is the maximum; inactive means score below 0.9.

Experiment [1] is described as follows: ATG_E_Box_CIS: Attagene CIS-FACTORIAL HepG2 Assay for human Enhancer Box (E-box) (AID 2282936). The note with it: HepG2 E-box cis-reporter transcription, actives raise or lower the signal. A digest of the protocol:
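Measured 24 h post-dosing in HepG2 cells transfected with multiple cis-regulated reporter units, signal being reporter mRNA induction detected by fluorescent RT-PCR with capillary electrophoresis; gain or loss fitted against DMSO.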

The nature of experiment [2]: ATG_M_61_CIS: Attagene CIS-FACTORIAL HepG2 Assay for M61 Transcription Factor (Internal Marker) (AID 2282937). The note with it: HepG2 Attagene CIS-FACTORIAL M61 internal marker reporter; actives raise or lower the signal. A digest of the protocol: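 This endpoint serves as an internal background control within a multiplexed HepG2 cis-reporter panel. Cells are exposed for 24 h; reporter mRNA is amplified, fluorescently labelled and sized by capillary electrophoresis, with DMSO as negative control.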

Experiment [3] can be described thus: ATG_EGR_CIS: Attagene CIS-FACTORIAL HepG2 Assay for human Early Growth Response 1 (EGR1) (AID 2282938). The note with it: HepG2 Attagene CIS-FACTORIAL EGR reporter mRNA; actives raise or lower the signal. A digest of the protocol:
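HepG2, transient MRTU transfection (cis promoters), 24 h compound. RNA → RT (oligo-dT) → PCR → 6-FAM labelling → HpaI cut → CE fluorescence. Bidirectional fit, DMSO baseline.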

A short description of experiment [4]: ATG_M_19_CIS: Attagene CIS-FACTORIAL HepG2 Assay for M19 Transcription Factor (Internal Marker) (AID 2282939). The conditions noted are these: HepG2 Attagene CIS-FACTORIAL M19 internal marker reporter; actives raise or lower the signal. The essentials: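 Transfect HepG2 with MRTU reporter library → dose chemical, 24 h → isolate total RNA, reverse-transcribe with oligo(dT) → PCR, 6-FAM label, HpaI cut (2 h, 37 C) → capillary electrophoresis. Bidirectional fit vs DMSO.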

A short description of experiment [5]: ATG_ERE_CIS: Attagene CIS-FACTORIAL HepG2 Assay for Estrogen Response Element (ERE) (AID 2282940). The conditions noted are these: HepG2 ERE cis-reporter, Attagene RNA transcript; actives raise or lower the signal. The essentials:
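Transient MRTU transfection of human HepG2; cis-element promoters; 24 h dosing; total RNA → RT (oligo dT) → PCR → 6-FAM primer extension → HpaI digest → CE fluorescence. Bidirectional fit, DMSO baseline.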

Experiment [6] is described as follows: ATG_Ets_CIS: Attagene CIS-FACTORIAL HepG2 Assay for human Erythroblast Transformation Specific (ETS) (AID 2282941). The note with it: HepG2 ETS cis-reporter transcription, actives raise or lower the signal. A digest of the protocol: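 Multiplexed reporter transcript profiling: HepG2, 24 h treatment, total RNA to cDNA, PCR, 6-FAM labelling, HpaI cut, capillary electrophoresis. Gain- or loss-of-signal fitted against DMSO.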

In experiment [7] the target is Hepatocyte nuclear factor 3-beta (Homo sapiens) (UniProt Q9Y261). As to the kind of experiment: ATG_FoxA2_CIS: Attagene CIS-FACTORIAL HepG2 Assay for human Forkhead box A2 (FOXA2) (AID 2282942). The note with it: HepG2 cis-reporter transcription factor activity, 24 h; actives raise or lower the signal. A digest of the protocol:
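Cells: HepG2, transient multiplex reporter transfection. Exposure 24 h. Detection: reporter-specific RT-PCR, fluorescent labelling, restriction digest, capillary electrophoresis. Analysis: bidirectional curve fit, DMSO as negative control.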

Experiment [8] is described as follows: ATG_FoxO_CIS: Attagene CIS-FACTORIAL HepG2 Assay for human Forkhead box O (FoxO) (AID 2282943). The conditions noted are these: HepG2 Attagene cis-reporter, FoxO element, mRNA; actives raise or lower the signal. The essentials:
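Values reflect reporter mRNA induction or loss in HepG2 cells 24 h post-dosing, fitted bidirectionally with DMSO as negative control and baseline. Detection used RT-PCR and fluorescence capillary electrophoresis.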

Experiment [9] can be described thus: ATG_GATA_CIS: Attagene CIS-FACTORIAL HepG2 Assay for human GATA Binding Protein (AID 2282944). The note with it: HepG2 GATA cis-element reporter, Attagene multiplex mRNA; actives raise or lower the signal. The essentials: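 Transient MRTU transfection, HepG2, 24 h compound exposure. Total RNA → oligo(dT) RT → PCR → 6-FAM primer extension → HpaI cut → CE. Bidirectional fit vs DMSO.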

Experiment [10] can be described thus: ATG_GLI_CIS: Attagene CIS-FACTORIAL HepG2 Assay for human Zinc Finger Protein GLI1 (AID 2282945). The note with it: HepG2, Attagene cis-factorial reporter mRNA, GLI element; actives raise or lower the signal. A digest of the protocol:
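HepG2 cells transiently transfected with cis-promoter multiplexed reporter units report endogenous transcription factor activity. After 24 h chemical exposure, reporter mRNA was quantified by RT-PCR, 6-FAM labelling, HpaI digestion and capillary electrophoresis, with bidirectional fitting against DMSO.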

Experiment [11] can be described thus: ATG_GRE_CIS: Attagene CIS-FACTORIAL HepG2 Assay for human Glucocorticoid Response Elements (GRE) (AID 2282947). The note with it: HepG2 GRE cis-reporter, Attagene multiplex mRNA; actives raise or lower the signal. A digest of the protocol:
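HepG2, transient cis-reporter transfection, 24 h. Reporter mRNA: RT-PCR then CE, fluorescence. Fit both directions vs DMSO.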

Experiment [12] in a line: ATG_ISRE_CIS: Attagene CIS-FACTORIAL HepG2 Assay for human Interferon Regulatory Factor 1 (IRF1) binding to an Interferon-Stimulated Response Element (ISRE) (AID 2282948). The note with it: HepG2 ISRE cis-reporter (Attagene), mRNA transcription readout; actives raise or lower the signal. The essentials:
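Signal reflects induction or loss of ISRE-linked reporter mRNA in transiently transfected HepG2 cells after a 24 h treatment, detected by fluorescent RT-PCR fragments on capillary electrophoresis and normalised to DMSO.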

Experiment [13] is described as follows: ATG_M_32_CIS: Attagene CIS-FACTORIAL HepG2 Assay for M32 Transcription Factor (Internal Marker) (AID 2282949).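 Further: background control marker of the multiplexed CIS panel rather than a real target.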 The note with it: HepG2 Attagene cis-factorial M32 reporter, mRNA; actives raise or lower the signal. A digest of the protocol: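 Using DMSO as baseline, bidirectional curve fits were applied to reporter mRNA signals. These came from transiently transfected HepG2 cells exposed for 24 h, with RNA analysed by RT-PCR, FAM primer extension, HpaI digestion and CE.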

A short description of experiment [14]: ATG_M_06_CIS: Attagene CIS-FACTORIAL HepG2 Assay for M06 Transcription Factor (Internal Marker) (AID 2282950). The conditions noted are these: HepG2 Attagene CIS-FACTORIAL M06 internal marker reporter; actives raise or lower the signal. The essentials: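 Read-out is fluorescence of labelled reporter cDNA fragments resolved by capillary electrophoresis after RT-PCR. Cells: HepG2 carrying transfected cis-promoter reporter units, treated 24 h. Gain or loss of signal fitted relative to DMSO.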

For experiment [15], the target named is Hepatocyte nuclear factor 6 (Homo sapiens) (UniProt Q9UBC0). Put plainly: ATG_HNF6_CIS: Attagene CIS-FACTORIAL HepG2 Assay for human Hepatocyte Nuclear Factor 6 (HNF6) (AID 2282952). The note with it: HepG2 Attagene cis-factorial HNF6 reporter transcription; actives raise or lower the signal. A digest of the protocol:
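Readout: fluorescent reporter-transcript fragments resolved by capillary electrophoresis after RT-PCR, reflecting endogenous factor activity in transfected HepG2. Exposure 24 h. Gain or loss of signal fitted bidirectionally against DMSO.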

Experiment [16] has as its target Heat shock factor protein 1 (Homo sapiens) (UniProt Q00613). As to the kind of experiment: ATG_HSE_CIS: Attagene CIS-FACTORIAL HepG2 Assay for human Heat Shock Transcription Factor 1 (HSE) (AID 2282953). The note with it: HepG2 HSE cis-reporter, Attagene RNA transcription; actives raise or lower the signal. A digest of the protocol: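 HepG2, transient MRTU transfection, cis-promoter reporters (endogenous TF activity). 24 h compound. RNA → oligo(dT) RT → PCR → 6-FAM primer extension → HpaI cut → CE. Bidirectional fit vs DMSO.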

Experiment [17] can be described thus: ATG_MRE_CIS: Attagene CIS-FACTORIAL HepG2 Assay for human Metal Responsive Element (MRE) (AID 2282954). The conditions noted are these: HepG2 MRE cis-reporter transcription, Attagene multiplex; actives raise or lower the signal. A digest of the protocol:
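Readout: capillary electrophoresis of 6-FAM-labelled, HpaI-digested RT-PCR reporter products. System: HepG2 cells carrying transient multiplexed cis reporters, dosed 24 h. Analysis: bidirectional fit, DMSO baseline.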

The nature of experiment [18]: ATG_PBREM_CIS: Attagene CIS-FACTORIAL HepG2 Assay for human Phenobarbital-responsive Enhancer Module (PBREM) (AID 2282955). The conditions noted are these: HepG2 PBREM cis-reporter, Attagene multiplexed transcription; actives raise or lower the signal. A digest of the protocol: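 HepG2, transient MRTU transfection, 24 h dosing; RNA → oligo(dT) RT → PCR → 6-FAM extension → HpaI → CE. Bidirectional fit vs DMSO.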

Experiment [19] concerns the target Paired box protein Pax-6 (Homo sapiens) (UniProt P26367). Put plainly: ATG_Pax6_CIS: Attagene CIS-FACTORIAL HepG2 Assay for human Paired Box 6 (PAX6) (AID 2282956). The conditions noted are these: HepG2 CIS-FACTORIAL PAX6 reporter transcription, RNA readout; actives raise or lower the signal. A digest of the protocol:
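Values derive from bidirectional curve fitting of reporter mRNA signal relative to DMSO. HepG2 cells bearing transfected cis-regulated MRTUs were exposed for 24 h; transcripts were read by RT-PCR and capillary electrophoresis.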

Experiment [20] deals with Hypoxia-inducible factor 1-alpha (Homo sapiens) (UniProt Q16665). As to the kind of experiment: ATG_HIF1a_CIS: Attagene CIS-FACTORIAL HepG2 Assay for human Hypoxia Inducible Factor 1 (HIF1A) (AID 2282951). The note with it: HepG2 Attagene cis-factorial HIF1a reporter transcription; actives raise or lower the signal. A digest of the protocol:
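HepG2, transient cis-reporter library, 24 h dosing. RNA → RT (oligo dT) → PCR → 6-FAM primer extension → HpaI → CE. Bidirectional curve fit vs DMSO.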

Heat shock factor protein 1 (Homo sapiens), sequence (Q00613 whole entry, looked up): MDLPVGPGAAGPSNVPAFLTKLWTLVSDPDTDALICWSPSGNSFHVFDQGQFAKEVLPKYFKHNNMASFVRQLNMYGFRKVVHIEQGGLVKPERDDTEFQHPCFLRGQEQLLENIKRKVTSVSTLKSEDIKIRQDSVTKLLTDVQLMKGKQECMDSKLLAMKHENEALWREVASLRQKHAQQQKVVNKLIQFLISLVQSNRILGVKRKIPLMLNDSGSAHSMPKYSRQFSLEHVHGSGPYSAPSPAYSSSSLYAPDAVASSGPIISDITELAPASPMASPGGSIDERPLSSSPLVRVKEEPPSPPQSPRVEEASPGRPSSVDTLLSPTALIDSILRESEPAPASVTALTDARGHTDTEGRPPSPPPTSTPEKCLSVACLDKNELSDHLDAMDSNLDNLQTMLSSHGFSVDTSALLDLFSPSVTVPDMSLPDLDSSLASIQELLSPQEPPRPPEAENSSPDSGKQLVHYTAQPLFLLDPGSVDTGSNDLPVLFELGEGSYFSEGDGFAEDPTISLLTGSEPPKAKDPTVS
Hepatocyte nuclear factor 6 (Homo sapiens), sequence (Q9UBC0 whole entry, looked up, the tested form may be a part): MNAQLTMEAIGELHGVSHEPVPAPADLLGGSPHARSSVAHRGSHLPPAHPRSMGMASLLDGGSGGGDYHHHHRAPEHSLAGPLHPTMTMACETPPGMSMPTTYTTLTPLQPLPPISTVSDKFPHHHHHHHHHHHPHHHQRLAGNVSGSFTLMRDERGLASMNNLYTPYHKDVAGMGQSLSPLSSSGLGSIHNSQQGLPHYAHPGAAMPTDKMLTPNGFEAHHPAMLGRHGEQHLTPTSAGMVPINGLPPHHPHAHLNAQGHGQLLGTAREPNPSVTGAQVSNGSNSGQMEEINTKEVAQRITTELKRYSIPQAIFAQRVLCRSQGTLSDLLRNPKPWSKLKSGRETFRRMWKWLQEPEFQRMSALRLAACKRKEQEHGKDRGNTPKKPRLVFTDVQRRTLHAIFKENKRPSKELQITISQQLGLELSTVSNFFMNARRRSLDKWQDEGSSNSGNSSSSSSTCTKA
Paired box protein Pax-6 (Homo sapiens), sequence (P26367 whole entry, looked up): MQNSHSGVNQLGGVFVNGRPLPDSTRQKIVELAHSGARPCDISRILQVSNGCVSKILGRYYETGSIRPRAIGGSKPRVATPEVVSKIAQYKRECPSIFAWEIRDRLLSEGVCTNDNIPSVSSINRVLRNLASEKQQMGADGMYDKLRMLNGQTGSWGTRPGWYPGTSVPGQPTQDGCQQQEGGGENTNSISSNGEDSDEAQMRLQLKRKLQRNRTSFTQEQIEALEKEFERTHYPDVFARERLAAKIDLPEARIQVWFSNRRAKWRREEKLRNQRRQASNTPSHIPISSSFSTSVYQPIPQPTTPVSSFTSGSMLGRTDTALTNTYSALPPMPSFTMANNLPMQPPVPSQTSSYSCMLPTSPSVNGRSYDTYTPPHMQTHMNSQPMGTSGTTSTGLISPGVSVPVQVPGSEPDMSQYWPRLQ
Hepatocyte nuclear factor 3-beta (Homo sapiens), sequence (Q9Y261 whole entry, looked up): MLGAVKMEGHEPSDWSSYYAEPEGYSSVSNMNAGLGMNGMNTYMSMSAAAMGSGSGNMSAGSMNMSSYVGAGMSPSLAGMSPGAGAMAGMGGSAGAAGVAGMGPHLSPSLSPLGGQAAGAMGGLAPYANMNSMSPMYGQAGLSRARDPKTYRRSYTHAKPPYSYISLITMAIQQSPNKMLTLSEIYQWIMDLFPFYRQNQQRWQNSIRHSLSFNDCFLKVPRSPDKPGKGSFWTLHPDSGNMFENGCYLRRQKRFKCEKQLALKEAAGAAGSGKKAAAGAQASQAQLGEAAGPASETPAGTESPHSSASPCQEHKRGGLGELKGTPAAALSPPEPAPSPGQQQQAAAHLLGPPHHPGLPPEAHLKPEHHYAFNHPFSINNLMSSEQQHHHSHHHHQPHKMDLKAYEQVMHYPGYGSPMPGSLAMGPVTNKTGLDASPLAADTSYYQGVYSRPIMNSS
Hypoxia-inducible factor 1-alpha (Homo sapiens), sequence (Q16665 whole entry, looked up): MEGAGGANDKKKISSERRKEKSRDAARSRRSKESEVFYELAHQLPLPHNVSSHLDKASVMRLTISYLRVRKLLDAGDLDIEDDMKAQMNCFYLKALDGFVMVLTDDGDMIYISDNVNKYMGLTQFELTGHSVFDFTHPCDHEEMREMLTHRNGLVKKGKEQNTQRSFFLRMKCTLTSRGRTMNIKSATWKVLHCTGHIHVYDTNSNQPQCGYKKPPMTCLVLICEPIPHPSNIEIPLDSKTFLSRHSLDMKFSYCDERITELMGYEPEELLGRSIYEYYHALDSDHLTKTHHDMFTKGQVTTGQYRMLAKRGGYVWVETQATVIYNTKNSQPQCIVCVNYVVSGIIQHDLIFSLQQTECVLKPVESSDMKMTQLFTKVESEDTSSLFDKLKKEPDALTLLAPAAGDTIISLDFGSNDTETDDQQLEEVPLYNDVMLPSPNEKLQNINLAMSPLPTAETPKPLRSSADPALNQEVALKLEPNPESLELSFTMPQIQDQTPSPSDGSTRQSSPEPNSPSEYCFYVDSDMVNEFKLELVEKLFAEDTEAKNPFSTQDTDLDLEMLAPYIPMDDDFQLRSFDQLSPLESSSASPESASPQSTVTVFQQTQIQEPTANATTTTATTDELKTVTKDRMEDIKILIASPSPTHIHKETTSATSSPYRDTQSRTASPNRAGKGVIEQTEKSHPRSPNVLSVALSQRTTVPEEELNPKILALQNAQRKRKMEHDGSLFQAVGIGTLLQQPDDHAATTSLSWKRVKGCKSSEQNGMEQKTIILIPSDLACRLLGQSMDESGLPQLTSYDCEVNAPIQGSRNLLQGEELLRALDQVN

Consider `O=C(NC(=O)c1c(F)cccc1F)Nc1cc(Cl)c(OC(F)(F)C(F)F)c(Cl)c1`, for which the result in experiment [1], in [2], in [3], in experiment [4], in experiment [5] and in experiment [6] was inactive. In addition, the outcome in experiment [7], in [8], in [9], in experiment [10], in experiment [11] and in experiment [12] was inactive. Also, the compound was classed as inactive in experiment [13], in experiment [14], in experiment [15], in experiment [16], in experiment [17] and in experiment [18]. Also, in experiment [19], the outcome was inactive.

As for `Cc1ccc(O)c(C)c1`, the outcome in experiment [1], in experiment [2], in [3], in experiment [4], in experiment [5] and in [6] was inactive. Also, the compound was classed as inactive in experiment [7], in [8], in experiment [9], in experiment [10], in experiment [11] and in experiment [12]. The compound was called inactive in [13], in [14], in experiment [15], in experiment [16], in experiment [17] and in experiment [19].

What is called AC50 is the midpoint of the concentration-response curve, whichever way the signal moves. Consider `Cc1cc2c3c(c1)C(c1ccccc1)=N[C@@H](NC(=O)c1ccncc1)C(=O)N3CC2`, for which the result in [1], in [2], in experiment [4], in [5], in experiment [7] and in experiment [8] was inactive. The compound was called inactive in experiment [9], in [10], in experiment [13], in [14], in experiment [15] and in [16]. The AC50 in experiment [3] is 42.8 µM (active); in experiment [6], 153 µM (active); in experiment [12], 102 µM (active); in experiment [20], 72.4 µM (active); in [17] it was 77.1 µM (active); in experiment [18], 3.47 µM (active). In experiment [19], the AC50 is 100 µM (active).

As to `CCC(C)(CC)c1cc(NC(=O)c2c(OC)cccc2OC)on1`, the result in experiment [1], in experiment [2], in experiment [3], in [4], in [6] and in experiment [7] was inactive. Besides, the compound was classed as inactive in experiment [8], in [9], in experiment [10], in [12], in experiment [13] and in experiment [14]. The compound was classed as inactive in [15], in [16] and in [19]. Further, the AC50 in [20] is 8.77 µM (active); in [17], 14.4 µM (active); in experiment [18] it was 1.43 µM (active).

For the compound `CC1=C2C[C@H]3[C@@H](CC=C4C[C@@H](O)CC[C@@]43C)[C@@H]2CC[C@]12O[C@@H]1C[C@H](C)CN[C@H]1[C@H]2C`, the outcome in experiment [1], in experiment [2], in experiment [3], in [4], in [5] and in experiment [6] was inactive. Further, the result in experiment [8], in experiment [9], in [10], in [11], in experiment [12] and in [13] was inactive. The call in [14], in experiment [15], in [16] and in experiment [18] was inactive. The values for the concentration at half-maximal activity (AC50) in experiment [7], in experiment [17] and in experiment [19] were 13 µM (active), 16.1 µM (active) and 13.5 µM (active), respectively.

With `O=S(=O)(O)C(F)(F)C(F)(F)C(F)(F)C(F)(F)F`, the result in experiment [1], in experiment [2], in [3], in experiment [4], in experiment [5] and in experiment [6] was inactive. Further, the outcome in experiment [7], in experiment [8], in [9], in experiment [10], in experiment [11] and in experiment [12] was inactive. Besides, the compound was called inactive in experiment [13], in experiment [14], in [15], in experiment [16], in experiment [17] and in experiment [18]. Also, the result in [19] was inactive.
